Test results from PubChem BioAssay (EPA / NIEHS).
Activity calls are given as the source filed them. Rule for the calls: active = hit-call score of the fitted dose curve at least 0.9, where 1 is the maximum; inactive = score below 0.9.

Legend:
[1] = ATG_CRE_CIS: Attagene CIS-FACTORIAL HepG2 Assay for human cAMP Responsive Element (CRE) binding protein 3 (AID 2282926); settings: HepG2 CRE cis-reporter, Attagene multiplexed mRNA; actives raise or lower the signal
Outline: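 Multiplexed transcription-unit reporters transfected into HepG2; 24 h dosing; RT-PCR/capillary electrophoresis fluorescence read-out; bidirectional fit vs DMSO.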

[2] = target: CCAAT/enhancer-binding protein beta (Homo sapiens) (UniProt P17676); assay: ATG_C_EBP_CIS: Attagene CIS-FACTORIAL HepG2 Assay for human CCAAT/Enhancer Binding Protein (C/EBP) beta (AID 2282927); settings: HepG2 Attagene cis-factorial transcription factor reporter; actives raise or lower the signal
CCAAT/enhancer-binding protein beta (Homo sapiens), sequence (P17676 whole entry, looked up): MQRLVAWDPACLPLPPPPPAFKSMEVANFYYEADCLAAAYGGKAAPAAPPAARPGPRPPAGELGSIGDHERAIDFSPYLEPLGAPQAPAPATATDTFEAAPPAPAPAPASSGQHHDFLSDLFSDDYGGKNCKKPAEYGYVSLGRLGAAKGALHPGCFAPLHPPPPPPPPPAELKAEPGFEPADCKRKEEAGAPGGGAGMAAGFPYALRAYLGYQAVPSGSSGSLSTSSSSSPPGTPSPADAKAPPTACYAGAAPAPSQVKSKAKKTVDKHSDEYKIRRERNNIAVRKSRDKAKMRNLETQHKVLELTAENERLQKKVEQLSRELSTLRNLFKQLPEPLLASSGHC
Outline: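 HepG2 transiently transfected with multiplexed reporter units under cis-regulatory promoters reporting endogenous C/EBPb activity. After 24 h exposure, reporter mRNA assayed by RT-PCR, fluorescent labelling, HpaI digestion and capillary electrophoresis; bidirectional fitting versus DMSO.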

[3] = ATG_CMV_CIS: Attagene CIS-FACTORIAL HepG2 Assay for human CMV (Internal Marker) (AID 2282928); settings: HepG2 CMV promoter reporter, transcription factor profiling; actives raise or lower the signal;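 note: endpoint acts as a background internal control marker rather than a target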
Outline: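 Endogenous transcription factor activity read in HepG2 via transfected cis-promoter reporter units. After 24 h dosing, reporter mRNA measured by RT-PCR/capillary electrophoresis; gain or loss of signal fit relative to DMSO.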

[4] = ATG_DR4_LXR_CIS: Attagene CIS-FACTORIAL HepG2 Assay for human Liver X Receptor (LXR), DR4 submotif (AID 2282929); settings: HepG2 Attagene DR4 cis-reporter, mRNA transcription; actives raise or lower the signal
Outline: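 Measures endogenous transcription factor activity via a DR4-driven reporter transcript in human HepG2 cells. Compounds incubated 24 h; mRNA quantified by RT-PCR and capillary electrophoresis, analysed as gain or loss of signal versus DMSO.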

[5] = target: Aryl hydrocarbon receptor (Homo sapiens) (UniProt P35869); assay: ATG_Ahr_CIS: Attagene CIS-FACTORIAL HepG2 Assay for human Aryl Hydrocarbon Receptor (Ahr) (AID 2282930); settings: HepG2 AhR cis-factorial reporter transcription; actives raise or lower the signal
Aryl hydrocarbon receptor (Homo sapiens), sequence (P35869 whole entry, looked up): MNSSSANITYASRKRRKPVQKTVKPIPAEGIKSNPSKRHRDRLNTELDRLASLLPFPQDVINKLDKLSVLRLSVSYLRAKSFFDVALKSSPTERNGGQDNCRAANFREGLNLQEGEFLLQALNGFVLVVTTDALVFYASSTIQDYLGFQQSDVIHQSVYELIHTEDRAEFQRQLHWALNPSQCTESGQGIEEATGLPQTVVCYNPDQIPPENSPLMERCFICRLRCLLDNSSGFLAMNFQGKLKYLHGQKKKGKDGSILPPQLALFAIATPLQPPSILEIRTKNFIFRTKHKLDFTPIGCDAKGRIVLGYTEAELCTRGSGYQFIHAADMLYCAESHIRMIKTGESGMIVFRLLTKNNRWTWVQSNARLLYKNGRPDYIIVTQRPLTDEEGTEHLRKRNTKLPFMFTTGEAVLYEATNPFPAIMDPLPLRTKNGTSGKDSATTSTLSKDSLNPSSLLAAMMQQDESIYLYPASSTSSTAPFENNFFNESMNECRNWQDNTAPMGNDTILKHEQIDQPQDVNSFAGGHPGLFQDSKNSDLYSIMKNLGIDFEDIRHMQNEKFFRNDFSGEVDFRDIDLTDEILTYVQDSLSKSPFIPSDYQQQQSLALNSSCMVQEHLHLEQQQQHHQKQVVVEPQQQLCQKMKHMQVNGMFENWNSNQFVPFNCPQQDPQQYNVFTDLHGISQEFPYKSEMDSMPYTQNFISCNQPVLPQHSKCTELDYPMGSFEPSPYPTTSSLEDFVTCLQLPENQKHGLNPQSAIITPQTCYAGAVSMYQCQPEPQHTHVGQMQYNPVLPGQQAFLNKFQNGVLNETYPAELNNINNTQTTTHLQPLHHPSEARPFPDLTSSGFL
Outline: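 HepG2 cells transiently transfected with cis-element-driven multiplexed reporter units; endogenous AhR activity read as reporter mRNA 24 h after dosing, via RT-PCR, 6-FAM labelling, HpaI digestion and capillary electrophoresis. Bidirectional fit relative to DMSO.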

[6] = ATG_AP_1_CIS: Attagene CIS-FACTORIAL HepG2 Assay for human Activator Protein 1 (AP-1) (AID 2282931); settings: HepG2 Attagene cis-factorial AP-1 reporter mRNA; actives raise or lower the signal
Outline: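 Bidirectional concentration-response fitting against DMSO controls. Underlying signal: reporter mRNA from cis-promoter constructs in transiently transfected HepG2, measured after 24 h by RT-PCR and capillary electrophoresis.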

[7] = ATG_AP_2_CIS: Attagene CIS-FACTORIAL HepG2 Assay for human Activator Protein 2 (AP-2) (AID 2282932); settings: HepG2 AP-2 cis-reporter, Attagene transcription factor profiling; actives raise or lower the signal
Outline: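 HepG2 cells transiently transfected with cis-element reporter units and exposed for 24 h. Reporter mRNA measured by RT-PCR, FAM labelling, HpaI digestion and capillary electrophoresis. Changes in either direction fitted relative to DMSO.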

[8] = ATG_BRE_CIS: Attagene CIS-FACTORIAL HepG2 Assay for human Bone Morphogenetic Protein (BMP) Response Element (BRE) (AID 2282933); settings: HepG2 BMP response element reporter, Attagene transcription factor profiling; actives raise or lower the signal
Outline: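 Multiplexed cis-reporter assay, HepG2, 24 h exposure. mRNA from reporter units quantified via RT-PCR/CE; DMSO baseline; bidirectional curve fit.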

[9] = target: Retinoic acid receptor alpha (Homo sapiens) (UniProt P10276); assay: ATG_DR5_RAR_CIS: Attagene CIS-FACTORIAL HepG2 Assay for human Retinoic Acid Receptor Alpha (RARE), DR5 submotif (AID 2282934); settings: HepG2 Attagene cis-factorial RARE DR5 reporter, mRNA; actives raise or lower the signal;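 for AC50: reporter responds to endogenous RAR alpha beta and gamma in HepG2 not RARA alone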
Retinoic acid receptor alpha (Homo sapiens), sequence (P10276 whole entry, looked up): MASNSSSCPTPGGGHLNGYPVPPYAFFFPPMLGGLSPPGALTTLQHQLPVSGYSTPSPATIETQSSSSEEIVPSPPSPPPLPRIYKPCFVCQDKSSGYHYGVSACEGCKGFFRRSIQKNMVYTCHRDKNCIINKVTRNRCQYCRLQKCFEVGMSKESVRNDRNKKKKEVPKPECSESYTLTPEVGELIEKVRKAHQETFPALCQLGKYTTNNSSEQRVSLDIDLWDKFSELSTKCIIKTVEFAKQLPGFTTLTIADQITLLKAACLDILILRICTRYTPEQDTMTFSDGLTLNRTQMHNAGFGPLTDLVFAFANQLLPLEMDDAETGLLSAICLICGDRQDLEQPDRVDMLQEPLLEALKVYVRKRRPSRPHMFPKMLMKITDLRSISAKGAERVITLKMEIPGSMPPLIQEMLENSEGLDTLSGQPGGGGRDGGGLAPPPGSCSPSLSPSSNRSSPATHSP
Outline: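 HepG2 cells transiently transfected with multiplexed reporter units; DR5 cis-element drives reporter through endogenous transcription factors. After 24 h dosing, reporter mRNA quantified by RT-PCR, fluorescent labeling, HpaI digestion and capillary electrophoresis; bidirectional fitting versus DMSO.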

[10] = target: Transcription factor E2F1 (Homo sapiens) (UniProt Q01094); assay: ATG_E2F_CIS: Attagene CIS-FACTORIAL HepG2 Assay for human E2F Transcription Factor 1 (AID 2282935); settings: HepG2 Attagene cis-reporter, E2F reporter RNA transcripts; actives raise or lower the signal
Transcription factor E2F1 (Homo sapiens), sequence (Q01094 whole entry, looked up): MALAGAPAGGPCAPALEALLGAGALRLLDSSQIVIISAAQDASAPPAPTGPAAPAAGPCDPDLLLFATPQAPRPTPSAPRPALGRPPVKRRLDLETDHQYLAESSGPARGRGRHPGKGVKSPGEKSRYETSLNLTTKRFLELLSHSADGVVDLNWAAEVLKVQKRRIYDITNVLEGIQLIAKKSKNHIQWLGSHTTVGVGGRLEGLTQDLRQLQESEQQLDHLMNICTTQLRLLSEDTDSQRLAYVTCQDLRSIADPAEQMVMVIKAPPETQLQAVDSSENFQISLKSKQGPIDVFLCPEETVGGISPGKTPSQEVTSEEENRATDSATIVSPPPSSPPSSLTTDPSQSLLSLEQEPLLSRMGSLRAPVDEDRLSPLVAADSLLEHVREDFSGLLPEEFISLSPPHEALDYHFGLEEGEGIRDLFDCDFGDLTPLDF
Outline: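 Endogenous E2F1 activity read through cis-promoter reporter units transfected into HepG2. After 24 h compound treatment, reporter mRNA measured by RT-PCR, HpaI digestion and capillary electrophoresis. Bidirectional fit versus DMSO.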

[11] = ATG_M_61_CIS: Attagene CIS-FACTORIAL HepG2 Assay for M61 Transcription Factor (Internal Marker) (AID 2282937); settings: HepG2 Attagene CIS-FACTORIAL M61 internal marker reporter; actives raise or lower the signal
Outline: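 Fluorescence from labelled cDNA fragments, separated by capillary electrophoresis, quantifies reporter induction. HepG2 cells bearing transiently transfected cis-promoter MRTUs were incubated with test chemical for 24 h; DMSO defined baseline for gain/loss fitting.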

[12] = ATG_EGR_CIS: Attagene CIS-FACTORIAL HepG2 Assay for human Early Growth Response 1 (EGR1) (AID 2282938); settings: HepG2 Attagene CIS-FACTORIAL EGR reporter mRNA; actives raise or lower the signal
Outline: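 Cell-based multiplex transcription assay: HepG2 carrying transfected cis-element reporter units, 24 h chemical treatment. Fluorescence from capillary electrophoresis of RT-PCR products gives mRNA levels; fitting is bidirectional relative to DMSO.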

[13] = ATG_M_19_CIS: Attagene CIS-FACTORIAL HepG2 Assay for M19 Transcription Factor (Internal Marker) (AID 2282939); settings: HepG2 Attagene CIS-FACTORIAL M19 internal marker reporter; actives raise or lower the signal
Outline: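 Signals come from fluorescence of labelled reporter-specific PCR fragments resolved by capillary electrophoresis, following 24 h treatment of HepG2 cells transfected with cis-promoter reporter units; activity was fitted in both directions relative to DMSO.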

[14] = ATG_Ets_CIS: Attagene CIS-FACTORIAL HepG2 Assay for human Erythroblast Transformation Specific (ETS) (AID 2282941); settings: HepG2 ETS cis-reporter transcription, actives raise or lower the signal
Outline: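 Steps: transfect HepG2 with multiple reporter units; treat compound 24 h; isolate RNA, DNase-treat, reverse-transcribe; PCR-amplify, label with 6-FAM, digest with HpaI; separate by capillary electrophoresis. Activity fitted both directions versus DMSO.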

[15] = target: Hepatocyte nuclear factor 3-beta (Homo sapiens) (UniProt Q9Y261); assay: ATG_FoxA2_CIS: Attagene CIS-FACTORIAL HepG2 Assay for human Forkhead box A2 (FOXA2) (AID 2282942); settings: HepG2 cis-reporter transcription factor activity, 24 h; actives raise or lower the signal
Hepatocyte nuclear factor 3-beta (Homo sapiens), sequence (Q9Y261 whole entry, looked up): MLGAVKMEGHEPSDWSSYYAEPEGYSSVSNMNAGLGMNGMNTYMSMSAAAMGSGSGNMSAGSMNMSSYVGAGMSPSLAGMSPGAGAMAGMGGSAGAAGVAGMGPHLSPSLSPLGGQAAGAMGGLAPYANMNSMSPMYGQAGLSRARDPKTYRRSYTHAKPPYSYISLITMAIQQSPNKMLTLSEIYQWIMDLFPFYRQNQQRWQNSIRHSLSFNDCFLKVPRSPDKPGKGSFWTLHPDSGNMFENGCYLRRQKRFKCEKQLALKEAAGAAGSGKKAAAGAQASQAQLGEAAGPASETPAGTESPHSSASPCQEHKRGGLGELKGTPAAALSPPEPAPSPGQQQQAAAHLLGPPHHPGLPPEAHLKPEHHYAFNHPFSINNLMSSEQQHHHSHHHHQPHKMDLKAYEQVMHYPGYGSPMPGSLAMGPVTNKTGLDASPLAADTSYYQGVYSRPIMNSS
Outline: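 In transiently transfected human HepG2 cells, promoter-driven reporter mRNA levels after 24 h chemical exposure are determined via RT-PCR with capillary electrophoresis. DMSO serves as baseline for bidirectional fitting.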

[16] = ATG_FoxO_CIS: Attagene CIS-FACTORIAL HepG2 Assay for human Forkhead box O (FoxO) (AID 2282943); settings: HepG2 Attagene cis-reporter, FoxO element, mRNA; actives raise or lower the signal
Outline: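 HepG2 cells transiently transfected with cis-element-driven reporter units report endogenous FoxO activity. After 24 h chemical exposure, reporter mRNA quantified by RT-PCR, fluorescent labeling, HpaI digestion and capillary electrophoresis; bidirectional fit versus DMSO.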

[17] = ATG_GATA_CIS: Attagene CIS-FACTORIAL HepG2 Assay for human GATA Binding Protein (AID 2282944); settings: HepG2 GATA cis-element reporter, Attagene multiplex mRNA; actives raise or lower the signal
Outline: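 After transfecting HepG2 cells with multiple cis-regulated reporter units, chemicals are dosed for 24 h; isolated RNA undergoes RT-PCR and fluorescent labeling before capillary electrophoresis, with activity expressed against DMSO.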

[18] = ATG_GLI_CIS: Attagene CIS-FACTORIAL HepG2 Assay for human Zinc Finger Protein GLI1 (AID 2282945); settings: HepG2, Attagene cis-factorial reporter mRNA, GLI element; actives raise or lower the signal
Outline: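 Transiently transfected HepG2 cells report endogenous transcription factor activity via cis-element-driven reporter units. After 24 h compound exposure, reporter mRNA was measured by RT-PCR with capillary electrophoresis; bidirectional fitting against DMSO baseline.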

[19] = ATG_E_Box_CIS: Attagene CIS-FACTORIAL HepG2 Assay for human Enhancer Box (E-box) (AID 2282936); settings: HepG2 E-box cis-reporter transcription, actives raise or lower the signal
Outline: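 HepG2 cells transiently transfected with multiplexed cis-element reporter units, dosed 24 h; reporter mRNA quantified by RT-PCR, 6-FAM labelling, HpaI digestion and capillary electrophoresis. E-box (USF1) signal fitted bidirectionally vs DMSO.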

[20] = ATG_ERE_CIS: Attagene CIS-FACTORIAL HepG2 Assay for Estrogen Response Element (ERE) (AID 2282940); settings: HepG2 ERE cis-reporter, Attagene RNA transcript; actives raise or lower the signal
Outline: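 Fluorescence of capillary-separated, FAM-labelled reporter cDNA fragments indicates reporter mRNA levels in HepG2 cells exposed to chemicals for 24 h. Transient transfection with cis-regulated units; data fitted in both directions against DMSO.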

Measured: AC50

CCCCN(CCCC)C(=O)N(CCCC)CCCC
active: [2] 44.5 µM | [4] 27.9 µM | [6] 58.5 µM | [18] 51.7 µM
not listed: [19] | [20]
inactive: all other assays above

c1ccc(CCc2ccccc2)cc1
active: [4] 161 µM | [6] 172 µM
not listed: [8] | [20]
inactive: all other assays above

COC(=O)C=C(C)CCC=C(C)C
not listed: [8]
inactive: all other assays above

CCNCCO
not listed: [10] | [20]
inactive: all other assays above

CCCCCc1ccco1
active: [4] 101 µM | [6] 90.9 µM | [12] 108 µM
not listed: [10] | [11] | [19] | [20]
inactive: all other assays above

Cc1ccc(C)o1
not listed: [10] | [13] | [16] | [20]
inactive: all other assays above

C=C(C)[C@@H]1CC=C(C)C(=O)C1
not listed: [9] | [15] | [20]
inactive: all other assays above

CSc1c(Cl)c(Cl)c(Cl)c(Cl)c1Cl
active: [1] 169 µM | [3] 26.3 µM | [4] 32 µM | [19] 26 µM | [18] 185 µM
not listed: [8] | [20]
inactive: all other assays above

C=C(CC(=O)O)C(=O)O
not listed: [10] | [20]
inactive: all other assays above

COCCc1ccc(OCC(O)CNC(C)C)cc1 (stereo not given)
not listed: [8] | [16] | [20]
inactive: all other assays above

CC(C)(N=C=O)c1cccc(C(C)(C)N=C=O)c1
not listed: [8] | [20]
inactive: all other assays above

CC(=O)OCCCc1ccccc1
not listed: [8] | [15] | [20]
inactive: all other assays above

CCc1ccc(O)cc1
active: [5] 68.7 µM
not listed: [8] | [20]
inactive: all other assays above

BrCc1cccc(Oc2ccccc2)c1
active: [4] 159 µM | [9] 5.96 µM
not listed: [10] | [12] | [20]
inactive: all other assays above

C=CC(=O)OCCCC
not listed: [10] | [16] | [20]
inactive: all other assays above

CCCCCC(=O)CC
not listed: [9] | [12] | [16] | [20]
inactive: all other assays above

NCc1ccco1
not listed: [10] | [19] | [20]
inactive: all other assays above
